Results published in PubChem BioAssay AID686921 (National Center for Advancing Translational Sciences (NCATS), 2013).
Activity calls are given as the source filed them. Calls come from the whole dose curve; as a rule, active = well fitted curve in the direction sought with a large enough effect; inconclusive = small, poorly fitted or top-dose-only effect, or another doubt; inactive = no such curve, though single readings can be large or run the other way.

Assay: qHTS screen for inhibitors of ELG1-dependent DNA repair in human embryonic kidney (HEK293T) cells expressing luciferase-tagged ELG1: 5FU Viability Assay for probe SAR
Details: HEK293T ELG1-luc, CellTiter-Glo viability, 16 h; series mostly up to 46.1 µM
Source text: Cancer cells divide rapidly compared to normal cells in the body. During cell division, cancer cells need to duplicate their genome by DNA replication. The failure of genome duplication leads to cancer cells' death. Therefore, inhibitors of DNA replication could specifically kill cancer cells. Based on this concept, many chemotherapeutic agents were developed and have been used to treat cancer patients. However, there are a limited number of agents available in the clinical setting, and some of those that do exist have low efficacy and severe side effects. Therefore, if we can find the compounds that effectively block DNA replication either by directly damaging DNA or by inhibiting other cellular mechanisms, the options for cancer treatment will be broadened. With this in mind, we developed a quantitative high-throughput ELG1-luciferase reporter gene assay. Small molecules that specifically block ELG1 function in response to DNA damage can be identified by monitoring the suppression of luciferase activity. Since ELG1 defines a pathway for repairing DNA damage, agents blocking ELG1 function can be used to sensitize cancer cells to chemotherapeutic agents whose mechanism of action involves the induction of DNA damage. Cytotoxicity of the active compounds in the ELG1 qHTS assay (AID 493107) was assessed using the CellTiter-Glo Luminescent Cell Viability Assay kit (Promega, USA). CellTiter-Glo measures the intracellular ATP present in metabolically active cells using Ultra-Glo as the luciferase to detect ATP levels. In brief, the luciferase in the buffer catalyzes the oxidation of luciferin to oxyluciferin and light which is dependent on ATP. […] DMSO and wells with media alone were used as positive and negative controls, respectively. Inactivity to this assay is the desirable outcome. NIH Molecular Libraries Probe Production Network [MLPCN] NIH Chemical Genomics Center [NCGC] MLPCN Grant: R03 MH092164 Assay Provider: Kyungjae Myung, NHGRI, NIH
ELG1-luc HEK293T cells will be seeded in 1536-well plates at a density of 2,000 cells/well. Approximately 5 hours after plating, compounds will be added to the plate by pin tool transfer and 5-fluorouridine will be added by FRD dispenser (final concentration of 5-fluorouridine =10 µM). 16 hours following the addition of the compounds, cell viability will be measured using CellTiter Glo.

Row | Structure (SMILES) | outcome
1 | COc1nccc(-c2nc(Nc3ccc(F)c(F)c3)c3ccccc3n2)c1OC | inactive
2 | Fc1cc(Nc2nc(-c3ccncc3)nc3ccccc23)ccc1-c1ccc2[nH]ncc2c1 | inactive
3 | COc1ccc(-n2c(C)c(C(C)=O)c3cc(O)ccc32)cc1 | inactive
4 | Fc1cc(Nc2nc(-c3ccncc3)nc3ccccc23)ccc1N1CCCCC1 | inactive
5 | Fc1cc(Nc2nc(-c3ccncc3)nc3ccccc23)ccc1-c1ccncc1 | inactive
6 | Fc1ccc(-c2ccc(Nc3nc(-c4ccncc4)nc4ccccc34)cc2F)c(Cl)c1 | inactive
7 | Fc1cc(Nc2nc(-c3ccncc3)nc3ccccc23)ccc1-c1cn[nH]c1 | inactive
8 | COc1ccc(-c2nc(Nc3ccc(F)c(F)c3)c3ccccc3n2)cc1 | inactive
9 | Fc1cc(Nc2nc(-c3ccncc3)nc3ccccc23)ccc1N1CCNCC1 | inactive
10 | CN1CCN(c2ccc(Nc3nc(-c4ccncc4)nc4ccccc34)cc2F)CC1 | inactive
11 | Fc1cc(Nc2nc(-c3ccncc3)nc3ccccc23)ccc1-n1cncn1 | inactive
12 | COc1nccc(-c2nc(Nc3ccc(F)c(F)c3)c3ccccc3n2)c1Cl | inactive
13 | Fc1ccc(Nc2cc(-c3ccccc3)nc(-c3ccncc3)n2)cc1F | inactive
14 | COc1cc(-c2nc(Nc3ccc(F)c(F)c3)c3ccccc3n2)ccn1 | inactive
15 | COc1cc(Nc2nc(-c3ccncc3)nc3ccccc23)ccc1Cl | inactive
16 | Fc1ccc(-c2nc(-c3ccncc3)nc3ccccc23)cc1F | inactive
17 | Fc1ccc(Nc2nc(-c3ccncc3F)nc3ccccc23)cc1F | inactive
18 | COC(=O)c1ccc(Nc2nc(-c3ccncc3)nc3ccccc23)cc1OC | inactive
19 | Cc1cc(-c2nc(Nc3ccc(F)c(F)c3)c3ccccc3n2)cc(C)n1 | inactive
20 | Fc1ccccc1-c1ccc(Nc2nc(-c3ccncc3)nc3ccccc23)cc1F | inactive

Row | Structure (SMILES) | outcome
21 | O=c1cc(-c2nc(Nc3ccc(F)c(F)c3)c3ccccc3n2)cc[nH]1 | inactive
22 | CCOC(=O)c1ccc2c(c1)c(C(C)=O)c(C)n2-c1ccc(OC)cc1 | inactive
23 | Fc1ccc(Nc2nc(-c3ccncc3Cl)nc3ccccc23)cc1F | inactive
24 | Nc1cc(-c2nc(Nc3ccc(F)c(F)c3)c3ccccc3n2)ccn1 | inactive
25 | COc1cc(Nc2nc(-c3ccncc3)nc3ccccc23)ccc1NS(C)(=O)=O | inactive
26 | Oc1ccc(Nc2nc(-c3ccncc3)nc3ccccc23)cc1F | inactive
27 | Fc1cc(Nc2nc(-c3ccncc3)nc3ccccc23)ccc1-c1cccc(C(F)(F)F)c1 | inactive
28 | O=[N+]([O-])c1ccc(-c2nc(Nc3ccc(F)c(F)c3)c3ccccc3n2)cc1 | inactive
29 | COc1cnccc1-c1nc(Nc2ccc(F)c(F)c2)c2ccccc2n1 | inactive
30 | COc1cc(Nc2nc(-c3ccncc3)nc3ccccc23)ccc1F | inactive
31 | Cc1cnccc1-c1nc(Nc2ccc(F)c(F)c2)c2ccccc2n1 | inactive
32 | COc1cc(-c2nc(Nc3ccc(F)c(F)c3)c3ccccc3n2)cc(OC)n1 | inactive
33 | Fc1cc(Nc2nc(-c3ccncc3)nc3ccccc23)ccc1-c1cccc(OC(F)(F)F)c1 | inactive
34 | Cc1nc2ccc(Nc3nc(-c4ccncc4)nc4ccccc34)cc2s1 | inactive
35 | COc1cc(-c2nc(Nc3ccc(F)c(F)c3)c3ccccc3n2)c(F)cn1 | inactive
36 | Fc1cc(-c2nc(Nc3ccc(F)c(F)c3)c3ccccc3n2)ccn1 | inactive
37 | Fc1ccc(-c2ccc(Nc3nc(-c4ccncc4)nc4ccccc34)cc2F)c(F)c1 | inactive
38 | N#Cc1cnccc1-c1nc(Nc2ccc(F)c(F)c2)c2ccccc2n1 | inactive
39 | Fc1cc(Nc2nc(-c3ccncc3)nc3ccccc23)ccc1C(F)(F)F | inactive
40 | CSc1ccccc1-c1ccc(Nc2nc(-c3ccncc3)nc3ccccc23)cc1F | inactive
